# Myeloid diff MLP – promotes myeloid progenitor differentiation; ER-HoxA9 myeloid progenitors, lysozyme-GFP differentiation, flow cytometry; 360,000 tested, 1% active; calls only at 10 µM;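 active = normalized GFP-positive differentiation at or above the plate's own cutoff, the solvent-only control mean plus 3 SD; inconclusive = no clear call, values can overlap the other calls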;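 also: cells exposed to compound for four days before flow analysis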
# ABCB6 inh MLPCN – human ABCB6 transporter inhibition | K562-ABCB6 porphyrin accumulation, flow cytometry, 1 h; hits give low values | 360,000 tested, 0.19% active | fluorescence ratio to DMSO, % at 10 µM | Q9NP58;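 active = fluorescence ratio to DMSO below 75%, the collection mean minus 3 SD; inconclusive = too few cells collected in the well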;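 also: signal is porphyrin accumulated inside mitochondria; 100% equals median channel fluorescence of DMSO control wells; lower ratio means ABCB6 inhibition with less porphyrin fluorescence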
# Exocytosis inh – lytic granule exocytosis inhibition. TALL-104 LAMP-1 surface exposure, flow cytometry; cells stimulated with thapsigargin and PMA. inhibition, % at 10 µM. 360,000 tested, 0.66% active. AID 651702;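 active = inhibition above about 55%, limit read from the data; inconclusive = no clear call, values can overlap the other calls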
# Granule exo CP1 – blocks lytic granule exocytosis. AID 651954. shares compounds with Exocytosis inh. TALL-104 cells, LAMP-1 externalization, flow cytometry; stimulated with PMA plus thapsigargin. 1,500 tested, 11% active. inhibition, % at 10 µM; in the data active = inhibition above about 60%;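 also: 0% = stimulated vehicle wells and 100% = unstimulated wells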
# The depositor's hits bear a star; i = inactive; ? = inconclusive; / = no result given. Hits are enriched below; roughly 1.8% of the tested compounds scored in any of these assays.
SMILES,Myeloid diff MLP,ABCB6 inh MLPCN,Exocytosis inh,Granule exo CP1
COc1cccc(CN(C)CC2CCCN(CCc3ccccc3C)C2)c1 (stereo unspecified),i,105.0,56.9*,-10.2
CSc1ncccc1C(=O)N1CCN(S(=O)(=O)c2ccc3c(c2)OCCO3)CC1,i,102.0,2.4,/
COc1cccc(N2CCN(c3ncnc4c3[nH]c3ccc(F)cc34)CC2C)c1 (stereo unspecified),?,94.0,98.5*,103.6*
CCn1c(=O)c2cc(C(=O)NCCC(C)C)sc2c2ccccc21,i,96.0,70.6*,-8.5
Cc1cccc(NC(=O)COc2cccc3c2CCN(C)C3=O)c1C,i,95.0,-6.3,/
COCc1c(C(=O)OCC(=O)N2CCCC2=O)oc2ccccc12,i,91.0,-0.8,/
O=c1cc(CO)oc(CN2CCN(c3cccc(C(F)(F)F)c3)CC2)c1O,i,91.0,-1.5,/
CCOC(=O)Cn1c(=N)n(CCOc2ccc(Br)cc2)c2ccccc21,i,98.0,65.7*,0.8
CCOC(=O)c1nnc(-c2ccccc2)nc1Sc1c(Cl)cccc1Cl,i,89.0,95.8*,56.7
CC(C(=O)OCC(=O)c1ccccc1)N1C(=O)c2ccccc2C1=O (stereo unspecified),i,88.0,-0.7,/
COc1cc(C(=O)Nc2ccc(S(=O)(=O)N3CCOCC3)cc2)c([N+](=O)[O-])cc1OC,i,100.0,74.3*,-4.2
C(=C\c1ccco1)/c1ccc2ccccc2n1,i,128.0,59.2*,-4.6
N#C/C(=C\c1cccc(NC(=O)c2ccccc2Cl)c1)C(=O)NCCc1ccccc1,?,98.0,2.6,/
CCOC(=O)N1CCN(CCC(=O)c2ccc(Br)cc2)CC1,i,93.0,88.1*,7.7
CCC(C)N(C(=O)COC(=O)c1ccc(N)c([N+](=O)[O-])c1)C1CCS(=O)(=O)C1 (stereo unspecified),i,98.0,2.9,/
CCCCNc1c(-c2ccc(SC(C)CC)cc2)nc2ccccn12 (stereo unspecified),i,94.0,-5.3,/
Cc1cc(C(=O)Nc2ccc(F)c(Cl)c2)on1,i,99.0,1.5,/
CCc1ccc([C@@H]2C[C@H]3[C@@H](CN2S(=O)(=O)c2ccc(C)cc2)C(=O)C[C@@H](c2cccc(Cl)c2)N3S(=O)(=O)c2ccc(C)cc2)cc1,i,98.0,-3.6,/
COC(=O)c1nccnc1C(=O)Nc1ccccc1N1CCOCC1,i,102.0,4.2,/
Cc1ccc2nc(NC(=O)Cc3cccs3)sc2c1,i,85.0,0.1,/
COc1ccccc1-c1cc(C(F)(F)F)nc(S(=O)(=O)CCCC(=O)Nc2cc(C)on2)n1,/,95.0,5.2,/
CCN1CCN(c2cc(C)c3cc(NC(=S)N4CCOCC4)ccc3n2)CC1,i,96.0,1.5,/
COc1ccc(NC(=O)c2ccccc2OCc2ccc(F)cc2)c(OC)c1,i,99.0,84.6*,-11.1
Cc1nc2c(=O)n(C)c(=O)n(C)c2nc1Cl,?,101.0,18.2,/
CCN(C(=O)CSc1nc2n[nH]c(C)c2c(=N)n1-c1ccc(Cl)c(C)c1)c1cccc(C)c1,i,99.0,30.5,/
SMILES,Myeloid diff MLP,ABCB6 inh MLPCN,Exocytosis inh,Granule exo CP1
C#Cc1ccc([C@@H]2C=C(C(=O)OCC=C)O[C@H](OCc3ccc(CO)cc3)C2)cc1,i,95.0,7.1,/
CC(=O)N1c2ccc(S(=O)(=O)N3CCC(C(=O)N4CCN(c5ccc(Cl)cc5)CC4)CC3)cc2CC1C (stereo unspecified),i,87.0,-1.5,/
CCOc1ccccc1NC(=S)/C(=C(\[O-])c1ccc2c(c1)OCCO2)[n+]1ccc(CC)cc1,i,100.0,2.9,/
COCCn1c(SCC(=O)Nc2sccc2C(N)=O)nc2cc(Cl)ccc2c1=O,i,95.0,-1.0,/
Cc1ccc(NC(=O)CSc2nc(=O)n(Cc3ccncc3)c3c2CCC3)c(C)c1,i,101.0,58.6*,-3.5
O=C1CC2(CCCCCC2)Oc2ccccc21,i,92.0,62.6*,-14.0
CCOc1ccc(CCNS(=O)(=O)c2ccc3c(c2)NC(=O)CO3)cc1OCC,i,100.0,1.8,/
CCN1CCN(c2ccc(NC(=O)c3ccc(Br)o3)cc2)CC1,i,96.0,1.0,/
COCOc1ccc(C=O)cc1OCOC,i,101.0,0.8,/
CN(C)S(=O)(=O)c1cccc(NC(=O)c2ccccc2OCc2ccc(F)cc2)c1,i,97.0,102.2*,-9.9
COc1ccc(S(=O)(=O)Cc2ccc(C(=O)N3CCC(C(N)=O)CC3)o2)cc1,i,101.0,-3.6,/
CCn1cc(C(=O)NCC(OC)OC)c(=O)c2cc(S(=O)(=O)N3CCCC3)ccc21,i,96.0,-0.3,/
COc1ccc(N(CC(=O)NC2CCS(=O)(=O)C2)S(=O)(=O)c2cc(C)ccc2C)cc1 (stereo unspecified),i,97.0,-6.1,/
Cc1cc(S(=O)(=O)NC[C@H]2O[C@@H](n3cnc4c(N)ncnc43)[C@H](O)[C@@H]2O)c(C)s1,i,98.0,0.6,/
Nc1ccc(Nc2ccccc2)c(Cl)c1,?,99.0,-1.4,/
COc1ccc(-c2cn[nH]c2-c2ccc(OCc3ccccc3)cc2O)cc1OC,i,98.0,64.2*,-3.9
COc1ccc(NC(=O)COC(=O)CCOc2ccccc2C)cc1Cl,i,98.0,-3.7,/
Cn1c(-c2ccccc2)cccc1=O,i,100.0,7.9,/
O=C(c1ccco1)N1CCN(C(=O)c2cn(-c3ccccc3)nc2-c2ccc(F)cc2)CC1,i,102.0,-0.1,/
COc1ccc(Cc2n[nH]c(=S)n2Cc2ccccc2)cc1Cl,i,95.0,2.9,/
CC(C)(C)NC(=O)C1(C)CCC(=O)N1C1CC1 (stereo unspecified),i,100.0,-2.8,/
COc1ccc(CNc2ncnc3cc(Cl)ccc23)cc1OC,i,95.0,0.1,/
CC(=O)Oc1cccc(NC(=O)c2cccc(C(=O)Nc3cccc(OC(C)=O)c3)c2)c1,i,105.0,63.8*,-3.8
Cc1ccc(N(C)S(=O)(=O)c2c(C)noc2/C=C/N(C)C)cc1,i,95.0,-4.2,/
COc1ccc(S(=O)(=O)NC(Cc2ccccc2)C(=O)O)cc1 (stereo unspecified),i,95.0,-1.2,/
SMILES,Myeloid diff MLP,ABCB6 inh MLPCN,Exocytosis inh,Granule exo CP1
O=C(c1ccco1)N1CCN(c2nc3ccccc3n3nnnc23)CC1,i,194.0,56.5*,-3.9
O=[N+]([O-])c1ccc(N2CCN(S(=O)(=O)c3ccccc3)CC2)cc1,i,91.0,24.5,/
Cc1cc(C)c(C)c(S(=O)(=O)N(C)CCc2ccccn2)c1C,i,89.0,-1.5,/
C[C@@H]1CN([C@@H](C)CO)C(=O)c2cc(NC(=O)C3CC3)ccc2O[C@@H]1CN(C)C(=O)NC1CCCCC1,i,94.0,-4.7,/
Cc1ccc(-n2c(SCC(=O)NCc3ccco3)nc3c(sc4ccccc43)c2=O)cc1,i,96.0,6.2,/
CCN(c1ccccc1)S(=O)(=O)c1ccc(C(=O)Nc2cccc(NC(C)=O)c2)cc1,i,96.0,-3.1,/
CCOc1ccc2[nH]c3c(N4CCN(c5ccccn5)CC4)ncnc3c2c1,i,91.0,88.3*,9.9
CCCN(c1ccccc1F)S(=O)(=O)c1cc(-c2cc(C)no2)ccc1OC,i,93.0,89.4*,-3.8
Cc1ccc(NCCCn2cnc3c(OCc4ccccc4)ncnc32)cc1C,i,94.0,7.9,/

# Bioassay records: PubChem, NMMLSC
